Assay outcomes as filed in PubChem.
Shown are actives, neighbours in structure and some others; about 1% of the full set was active somewhere.
WRN helicase inh: inhibitors of human WRN helicase | hit rate 0.46% among 360,000 | Potency, µM (doses to about 114 µM), for the others: at the highest dose activity change, negative = inhibition, actives largely listed as inhibitors | WRN helicase unwinding, fluorescent forked duplex, kinetic; also: % is scaled to controls: 0 for no effect and ±100 for the full control effect; nearly all actives have a fitted effect of over 55% in size
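Kinetic fluorescence helicase assay: unwinding of a quenched forked DNA duplex (100 nM final) with 2 mM ATP final raises red fluorescence (525/598 nm). Compounds sat 15 min at room temperature with 20 nM WRN beforehand.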
APE1 inh-1: inhibitors of human APE1 endonuclease; Potency, µM (highest dose often 65.8 µM), without a hit: at the highest dose activity change, negative = inhibition, actives largely listed as inhibitors; hit rate 0.35% among 350,000; recombinant APE1, TAMRA/BHQ-2 abasic DNA cleavage fluorescence;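 also: plate controls were vehicle for no effect and reference inhibitor for full effect; nearly all actives have a fitted effect of over 55% in size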
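Substrate: short duplex with […] THF abasic site, 5'-TAMRA and 3'-BHQ-2, 50 nM final. APE1 at 0.75 nM, preincubated 15 min RT with compound. Fluorescence increase from first to third read measured activity.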
L3MBTL1 inh-1: inhibitors of human L3MBTL1 | AlphaScreen L3MBTL1–H3K9me1 peptide binding | Potency, µM (top dose mostly 57.1 µM), without a hit: at the highest dose activity, negative = inhibition, actives largely listed as inhibitors | hit rate 0.66% among 230,000 | AID 485360 | Q9Y468; also: % is scaled to controls: 0 for no effect and ±100 for the full control effect; nearly all actives have a fitted effect of over 60% in size
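AlphaScreen proximity signal between nickel-chelate acceptor and streptavidin donor beads (final 10 ug/mL) reports binding of 50 nM L3MBTL1 to 75 nM biotin-H3 K9me1 peptide; complex incubated with compounds 30 min at room temperature; cefsulodin titration as control.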
RECQ1 inh-1: inhibitors of human RECQ1 DNA helicase; P46063; RECQ1 DNA unwinding, red fluorescence kinetic read; Potency, µM (series often up to 57.3 µM), for inactives: at the top dose activity, negative = inhibition, usual class: inhibitors; hit rate 0.54% among 240,000;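 also: plate controls were vehicle for no effect and no enzyme for full effect; nearly all actives have a fitted effect of over 30% in size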
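RECQ1T1 50 nM; forked duplex (20 bp + 30-nt ss tails) 200 nM, ATP 2 mM final; pH 8.0, 2 mM MgCl2, 2.5 ug/ml poly(dI-dC); 15 min compound preincubation; discontinuous kinetic read over 2 h at RT.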
BLM inh-1: Bloom syndrome helicase (human) inhibition. hit rate 0.2% among 350,000. Potency, µM (highest dose often 56.1 µM), inactives show at the highest dose activity change, negative = inhibition, usual class: inhibitors. P54132. recombinant BLM DNA unwinding, fluorescence dequenching;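 also: plate controls were vehicle for no effect and no enzyme for full effect; nearly all actives have a fitted effect of over 35% in size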
FEN1 inhibitor: inhibitors of human flap endonuclease 1 | P39748 | Recombinant FEN1 flap cleavage, fluorescence, 15 min | hit rate 0.35% among 390,000 | Potency, µM (series often up to 114 µM), for the others: top-dose activity change, negative = inhibition, actives largely listed as inhibitors; also: % is scaled to controls: 0 for no effect and ±100 for the full control effect; nearly all actives have a fitted effect of over 65% in size
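Recombinant FEN1 (10 nM) was preincubated with pin-transferred compounds for 15 min at room temperature, then flap DNA substrate (50 nM final) was added. Plates were read at 0 and 15 min, and normalized concentration–response data were fitted to a four-parameter Hill equation.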
DNA dye displace: DNA dye displacement counter-screen activity. DNA fluorescent dye displacement counterscreen, fluorescence. Potency, µM (highest dose often 28.5 µM), without a hit: top-dose activity change, negative = inhibition, actives largely listed as inhibitors. shares compounds with APE1 inh-1. hit rate 7% among 480. AID 2564;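 also: loss of thiazole orange fluorescence as the dye is displaced from duplex DNA; 0% = ThO with dsDNA and no compound and -100% = ThO without dsDNA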
Endo IV inh: Endo IV (E. coli) inhibition counter-screen; shares compounds with APE1 inh-1; E. coli Endo IV, fluorogenic AP-site DNA cleavage; Potency, µM (titrated, usually from 27.1 µM), without a hit: at the highest dose activity change, negative = inhibition, usual class: inhibitors; hit rate 4% among 560; AID 2565;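 also: plate controls were uninhibited enzyme wells for no effect and no enzyme buffer wells for full effect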
APE1 inh-2: APE1 (human) endonuclease inhibition, confirmation | shares compounds with APE1 inh-1 | purified APE1, fluorogenic abasic-site DNA cleavage | Potency, µM (doses to about 57.1 µM), inactives show at the highest dose activity change, negative = inhibition, most hits filed as inhibitors | hit rate 44% among 750; also: % is scaled to controls: 0 for no effect and ±100 for the full control effect; nearly all actives have a fitted effect of over 30% in size
APE1 FP inh: compounds that displace a DNA probe from human APE1; shares compounds with APE1 inh-1; APE1 binding to TAMRA-labelled double-stranded DNA, fluorescence polarization displacement; Potency, µM (series often up to 28.5 µM), for the others: at the top dose activity, negative = inhibition, actives largely listed as inhibitors; hit rate 7% among 480; AID 2573; also: % is scaled to controls: 0 for no effect and ±100 for the full control effect
BLM inh-2: confirmation of inhibitors of human Bloom syndrome helicase BLM | shares compounds with BLM inh-1 | BLM DNA unwinding, fluorescence quenching, biochemical | Potency, µM, for the others: max response, negative = inhibition, actives largely listed as inhibitors | hit rate 40% among 220 | AID 2585;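 also: strand separation dequenches TAMRA so unwinding raises red fluorescence; series mostly up to about 69 µM; % is scaled to controls: 0 for no effect and ±100 for the full control effect; nearly all actives have a fitted effect of over 45% in size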
RECQ1 conf: confirmation of human RECQ1 helicase inhibitors | RECQ1 helicase DNA unwinding, fluorescence | hit rate 28% among 610 | shares compounds with RECQ1 inh-1 | Potency, µM (series often up to 229 µM), inactives show top-dose activity change, negative = inhibition, usual class: inhibitors | AID 2708; also: % is scaled to controls: 0 for no effect and ±100 for the full control effect; nearly all actives have a fitted effect of over 45% in size
RECQ1 ADP FP: ADP displacement flagged in RECQ1 inhibitor counter-screen. shares compounds with RECQ1 inh-1. ADP fluorescence polarization displacement counterscreen. Potency, µM (doses to about 228 µM), for the others: top-dose activity change, negative = inhibition, most hits filed as inhibitors. hit rate 27% among 530. AID 2711; also: % is scaled to controls: 0 for no effect and ±100 for the full control effect; nearly all actives have a fitted effect of over 45% in size
RECQ1 inh-2: RECQ1 helicase inhibition confirmed, round 2; shares compounds with RECQ1 inh-1; hit rate 15% among 1,100; recombinant RECQ1 DNA unwinding, red fluorescence; Potency, µM (series often up to 119 µM), for inactives: at the top dose activity, negative = inhibition, hits mostly inhibitors; also: % is scaled to controls: 0 for no effect and ±100 for the full control effect; nearly all actives have a fitted effect of over 50% in size
L3MBTL1 inh-2: validation of human L3MBTL1 methyl-lysine binding inhibitors | shares compounds with L3MBTL1 inh-1 | L3MBTL1 methyl-lysine binding inhibition, biochemical qHTS | Potency, µM, most hits filed as inhibitors | hit rate 91% among 500; also: nearly all actives have a fitted effect of over 70% in size
AlphaScreen ctr2: AlphaScreen signal inhibition, L3MBTL1 hit counter-screen; shares compounds with L3MBTL1 inh-1; AlphaScreen counterscreen, signal inhibition; Potency, µM (top dose mostly 57.1 µM), inactives show top-dose activity change, negative = inhibition, usual class: inhibitors; 500 tested, under 10 active; AID 602224; also: 0% is about no effect
Active calls of the source: *; i = inactive; ? = inconclusive; . = no result given; [ ] = remark or other dose. Calls follow the shape of the dose curve; as a rule, active = well fitted curve in the direction sought with a large enough effect; inconclusive = small, poorly fitted or top-dose-only effect, or another doubt; inactive = no such curve, though single readings can be large; an effect the other way counts as inactive or inconclusive. Potency is read from the fitted curve at half-maximal effect.

SMILES	WRN helicase inh	APE1 inh-1	L3MBTL1 inh-1	RECQ1 inh-1	BLM inh-1	FEN1 inhibitor	DNA dye displace	Endo IV inh	APE1 inh-2	APE1 FP inh	L3MBTL1 inh-2	AlphaScreen ctr2	others
CCOC(=O)c1cc(-c2ccc(N3CCOCC3)cc2)nn1-c1ccccc1C(=O)O	?	2.51µM*	14.1µM*	11.2µM*	-24.6%	-5.4%	2.7%	?	?	?	6.7*	5.4%	RECQ1 conf=44.7µM*;RECQ1 ADP FP=36.3%[91.9 µM];RECQ1 inh-2=?
Cc1ccc(-c2nnc(Nc3ccc(Br)cc3)c3ccccc23)cc1S(=O)(=O)N1CCN(C)CC1	.	.	.	.	-13.3%	-0.1%	.	.	.	.	.	.
C=C(Cl)COc1ccc2c(CCC)cc(=O)oc2c1	-14.2%	15.0%	.	-2.7%	-6.5%	-0.4%	.	.	-27.4%	.	.	.
Oc1cc(O)c2c(c1)O[C@H](c1ccc(O)c(O)c1)[C@H](O)C2	-6.2%	-9.4%	-26.2%	-17.6%[25.9 µM]	-2.7%	14.8%	1.7%	137.1%	-6.0%[24.4 µM]	?	.	.
Cc1ccc(/C=c2\sc3nc(-c4ccco4)nn3c2=O)o1	56.2µM*	5.62µM*	7.94µM*	8.3%	25.1µM*	?	?	-8.5%	7.94µM*	14.7%	16.8*	0.9%	BLM inh-2=-9.7%
COc1ccc(/C=C/C(=O)c2cc(Br)ccc2O)cc1OC	-5.3%	-8.7%	-21.0%	i	-13.6%	-1.8%	.	.	.	.	.	.
O=C(O)c1cc(-c2ccc(/C=N/N3C(=O)C4C5C=CC(C6CC56)C4C3=O)o2)ccc1Cl (stereo not given)	-1.1%[11.6 µM]	?	?	-10.9%	-3.3%	2.2%	.	.	?	.	.	.
